Measured potencies and affinities stand elsewhere. Active and inactive are the calls of the source. How the calls were made is not given here.
assay: HEK293 cell cytotoxicity, dose response, cytotoxicity control, dry powder samples (AID 720567); settings: plate reader; series mostly up to 15 µM

SMILES | outcome
c1ccc(CSc2nnc(-c3ccccc3)o2)cc1 | inactive
COc1ccc(CSc2nnc(-c3ccccc3)o2)cc1 | inactive
CC(=O)N[C@H]1[C@@H](O[C@@H]2OC(C[C@@H](O)C3O[C@@H](n4ccc(=O)[nH]c4=O)[C@H](O)[C@@H]3O)[C@H](O)[C@H](O)[C@H]2NC(=O)/C=C/CCCCCCCCCCC(C)C)O[C@H](CO)[C@@H](O)[C@@H]1O (stereo partly drawn) | inactive
